The nature of experiment [1]: ATG_CRE_CIS: Attagene CIS-FACTORIAL HepG2 Assay for human cAMP Responsive Element (CRE) binding protein 3 (AID 2282926). The settings on record: HepG2 CRE cis-reporter, Attagene multiplexed mRNA; actives raise or lower the signal. Put shortly: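 Capillary electrophoresis of 6-FAM-labelled, HpaI-digested PCR products quantified reporter transcripts. These came from HepG2 transiently transfected with cis-element reporters and exposed to test chemicals for 24 hours, with DMSO defining baseline activity.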

Experiment [2] addresses CCAAT/enhancer-binding protein beta (Homo sapiens) (UniProt P17676). The experiment is described as follows: ATG_C_EBP_CIS: Attagene CIS-FACTORIAL HepG2 Assay for human CCAAT/Enhancer Binding Protein (C/EBP) beta (AID 2282927). The settings on record: HepG2 Attagene cis-factorial transcription factor reporter; actives raise or lower the signal. The method in brief: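 Endogenous transcription factor activity in human liver HepG2 cells is inferred from induction of a CEBPB-linked reporter mRNA. Exposure lasts 24 h; activity is fitted in both directions relative to DMSO.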

Experiment [3] can be described thus: ATG_CMV_CIS: Attagene CIS-FACTORIAL HepG2 Assay for human CMV (Internal Marker) (AID 2282928).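 Further: endpoint acts as a background internal control marker rather than a target.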 Conditions: HepG2 CMV promoter reporter, transcription factor profiling; actives raise or lower the signal. Put shortly:
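24 h chemical treatment, HepG2 with transient multi-reporter transfection; RNA → oligo(dT) RT → PCR → 6-FAM extension → HpaI digest → CE fluorescence. Bidirectional fit, DMSO negative control.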

A short description of experiment [4]: ATG_DR4_LXR_CIS: Attagene CIS-FACTORIAL HepG2 Assay for human Liver X Receptor (LXR), DR4 submotif (AID 2282929). Conditions: HepG2 Attagene DR4 cis-reporter, mRNA transcription; actives raise or lower the signal. Put shortly: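 Cells were transfected with multiple reporter transcription units, exposed to chemicals for 24 hours, then lysed for RNA. Reporter mRNA induction was measured by RT-PCR with capillary electrophoresis detection and fitted in both directions relative to DMSO.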

Experiment [5] has as its target Aryl hydrocarbon receptor (Homo sapiens) (UniProt P35869). The experiment is described as follows: ATG_Ahr_CIS: Attagene CIS-FACTORIAL HepG2 Assay for human Aryl Hydrocarbon Receptor (Ahr) (AID 2282930). Conditions: HepG2 AhR cis-factorial reporter transcription; actives raise or lower the signal. The method in brief: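 Transient MRTU transfection of HepG2 → 24 h compound exposure → total RNA, oligo(dT) RT → PCR, 6-FAM extension, HpaI cut → CE fluorescence. DMSO = baseline; bidirectional curve fit.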

Experiment [6] is described as follows: ATG_AP_1_CIS: Attagene CIS-FACTORIAL HepG2 Assay for human Activator Protein 1 (AP-1) (AID 2282931). The settings on record: HepG2 Attagene cis-factorial AP-1 reporter mRNA; actives raise or lower the signal. Put shortly: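 Endogenous transcription-factor activity in human HepG2 liver cells is read through a cis-promoter reporter transcript, sampled 24 h after dosing. Detection uses RT-PCR with capillary electrophoresis; values come from bidirectional fitting relative to DMSO.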

Experiment [7] can be described thus: ATG_AP_2_CIS: Attagene CIS-FACTORIAL HepG2 Assay for human Activator Protein 2 (AP-2) (AID 2282932). The settings on record: HepG2 AP-2 cis-reporter, Attagene transcription factor profiling; actives raise or lower the signal. Put shortly: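 Transiently transfected HepG2 cells are exposed to chemical for 24 h. Reporter transcripts are then measured as fluorescence following RT-PCR and capillary separation, and gain- or loss-of-signal is fitted relative to DMSO.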

Experiment [8] in a line: ATG_BRE_CIS: Attagene CIS-FACTORIAL HepG2 Assay for human Bone Morphogenetic Protein (BMP) Response Element (BRE) (AID 2282933). Conditions: HepG2 BMP response element reporter, Attagene transcription factor profiling; actives raise or lower the signal. Put shortly: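 Fluorescence-labelled reporter cDNA fragments, separated by capillary electrophoresis, gave the signal for this component of a 52-readout multiplex. HepG2 cells were transfected, exposed to chemicals for 24 h, and compared with DMSO using bidirectional fitting.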

The target in experiment [9] is Transcription factor E2F1 (Homo sapiens) (UniProt Q01094). The experiment is described as follows: ATG_E2F_CIS: Attagene CIS-FACTORIAL HepG2 Assay for human E2F Transcription Factor 1 (AID 2282935). The settings on record: HepG2 Attagene cis-reporter, E2F reporter RNA transcripts; actives raise or lower the signal. The method in brief:
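Fluorescent RT-PCR products, digested with HpaI for 2 h at 37 C, are separated by capillary electrophoresis. Source RNA comes from transfected HepG2 cultures treated for 24 h.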

Experiment [10] is described as follows: ATG_E_Box_CIS: Attagene CIS-FACTORIAL HepG2 Assay for human Enhancer Box (E-box) (AID 2282936). The settings on record: HepG2 E-box cis-reporter transcription, actives raise or lower the signal. Put shortly: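 Fluorescent reporter fragments separated by capillary electrophoresis gave the signal; mRNA came from HepG2 cells transfected with cis-element reporters and treated 24 h. Curves fitted bidirectionally relative to DMSO controls.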

Experiment [11] is described as follows: ATG_M_61_CIS: Attagene CIS-FACTORIAL HepG2 Assay for M61 Transcription Factor (Internal Marker) (AID 2282937). Conditions: HepG2 Attagene CIS-FACTORIAL M61 internal marker reporter; actives raise or lower the signal. Put shortly:
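Cells were transfected with reporter units under cis-regulatory promoters, treated with chemicals for 24 h, then lysed for RNA. Reporter transcripts were quantified by RT-PCR and capillary electrophoresis, and activity was fitted bidirectionally against DMSO.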

Experiment [12] in a line: ATG_EGR_CIS: Attagene CIS-FACTORIAL HepG2 Assay for human Early Growth Response 1 (EGR1) (AID 2282938). The settings on record: HepG2 Attagene CIS-FACTORIAL EGR reporter mRNA; actives raise or lower the signal. The method in brief:
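Endogenous TF activity in HepG2 liver cells was gauged through cis-promoter reporter constructs transiently transfected. After 24 h dosing, reporter mRNA was quantified by RT-PCR and capillary electrophoresis, and curves fitted in both directions versus DMSO.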

Experiment [13] can be described thus: ATG_M_19_CIS: Attagene CIS-FACTORIAL HepG2 Assay for M19 Transcription Factor (Internal Marker) (AID 2282939). Conditions: HepG2 Attagene CIS-FACTORIAL M19 internal marker reporter; actives raise or lower the signal. Put shortly: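 HepG2, MRTU transient transfection, 24 h dosing. Total RNA → RT-PCR → 6-FAM primer extension → HpaI digest → CE fluorescence. Bidirectional curve fit, DMSO negative control.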

A short description of experiment [14]: ATG_ERE_CIS: Attagene CIS-FACTORIAL HepG2 Assay for Estrogen Response Element (ERE) (AID 2282940). The settings on record: HepG2 ERE cis-reporter, Attagene RNA transcript; actives raise or lower the signal. Put shortly: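 After a 24 h chemical treatment, RNA from reporter-transfected HepG2 cells is reverse-transcribed, PCR-amplified and fluorescently labelled. Fragments separated by capillary electrophoresis give reporter signal; DMSO serves as negative control.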

Experiment [15] in a line: ATG_Ets_CIS: Attagene CIS-FACTORIAL HepG2 Assay for human Erythroblast Transformation Specific (ETS) (AID 2282941). The settings on record: HepG2 ETS cis-reporter transcription, actives raise or lower the signal. The method in brief:
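Cis-regulated reporter mRNA induction in HepG2 (transient transfection), 24 h exposure, RT-PCR plus capillary electrophoresis detection; DMSO serves as negative control and baseline.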

For experiment [16], the target named is Hepatocyte nuclear factor 3-beta (Homo sapiens) (UniProt Q9Y261). The experiment is described as follows: ATG_FoxA2_CIS: Attagene CIS-FACTORIAL HepG2 Assay for human Forkhead box A2 (FOXA2) (AID 2282942). The settings on record: HepG2 cis-reporter transcription factor activity, 24 h; actives raise or lower the signal. The method in brief: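 Endogenous transcription factor activity was read in HepG2 cells carrying transiently transfected cis-promoter reporter units. After 24 h dosing, reporter mRNA was quantified by RT-PCR and capillary electrophoresis, and values fitted bidirectionally versus DMSO.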

A short description of experiment [17]: ATG_FoxO_CIS: Attagene CIS-FACTORIAL HepG2 Assay for human Forkhead box O (FoxO) (AID 2282943). The settings on record: HepG2 Attagene cis-reporter, FoxO element, mRNA; actives raise or lower the signal. The method in brief: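 HepG2, transient MRTU transfection (cis element, endogenous TFs). Dose 24 h. TriZol RNA → oligo(dT) RT → PCR → 6-FAM primer extension → HpaI cut → CE. Gain/loss vs DMSO.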

The nature of experiment [18]: ATG_GATA_CIS: Attagene CIS-FACTORIAL HepG2 Assay for human GATA Binding Protein (AID 2282944). Conditions: HepG2 GATA cis-element reporter, Attagene multiplex mRNA; actives raise or lower the signal. Put shortly:
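Cells: HepG2, transiently transfected with cis-regulated reporter transcription units. Exposure: 24 h. Detection: RT-PCR plus capillary electrophoresis of FAM-labeled fragments. Analysis: bidirectional, DMSO as baseline.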

The nature of experiment [19]: ATG_GLI_CIS: Attagene CIS-FACTORIAL HepG2 Assay for human Zinc Finger Protein GLI1 (AID 2282945). Conditions: HepG2, Attagene cis-factorial reporter mRNA, GLI element; actives raise or lower the signal. The method in brief: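 Bidirectional curve fits relative to DMSO, using reporter mRNA levels from RT-PCR plus capillary electrophoresis. Cells were HepG2 transiently carrying cis-regulated reporter constructs, harvested 24 h after dosing.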

For experiment [20], the target named is Bile acid receptor (Homo sapiens) (UniProt Q96RI1). The experiment is described as follows: ATG_IR1_CIS: Attagene CIS-FACTORIAL HepG2 Assay for human Nuclear Receptor Subfamily 1 Group H Member 4 (NR1H4), IR1 submotif (AID 2282946). The settings on record: IR1 reporter transcription, actives raise or lower the signal. Put shortly:
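HepG2 cells transiently transfected with multiplexed cis-element reporter units read endogenous transcription factor activity. After 24 h compound exposure, reporter mRNA was quantified by RT-PCR, fluorescent labelling, HpaI digestion and capillary electrophoresis; bidirectional fitting versus DMSO baseline.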

Drawing on PubChem BioAssay (EPA / NIEHS), this text covers outcome and AC50 for six compounds.

Calls of active or inactive are those of the source. How the source made its calls: active means hit-call score of the fitted dose curve at least 0.9, where 1 is the maximum; inactive means score below 0.9.

The AC50 is the concentration giving half of the maximal activity seen.

Hepatocyte nuclear factor 3-beta (Homo sapiens), sequence (Q9Y261 whole entry, looked up): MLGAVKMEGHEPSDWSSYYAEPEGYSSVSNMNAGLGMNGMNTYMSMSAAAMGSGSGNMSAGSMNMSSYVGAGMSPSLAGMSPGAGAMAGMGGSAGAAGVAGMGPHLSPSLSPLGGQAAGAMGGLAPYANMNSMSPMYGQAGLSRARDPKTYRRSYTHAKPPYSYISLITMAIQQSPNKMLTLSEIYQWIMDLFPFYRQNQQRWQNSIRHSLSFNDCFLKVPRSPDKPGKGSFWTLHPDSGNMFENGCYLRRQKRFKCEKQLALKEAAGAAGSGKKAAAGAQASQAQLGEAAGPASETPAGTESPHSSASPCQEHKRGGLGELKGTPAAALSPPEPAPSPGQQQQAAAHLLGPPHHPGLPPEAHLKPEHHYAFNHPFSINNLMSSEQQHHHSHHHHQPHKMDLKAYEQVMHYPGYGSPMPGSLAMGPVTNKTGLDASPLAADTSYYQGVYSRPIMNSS
Aryl hydrocarbon receptor (Homo sapiens), sequence (P35869 whole entry, looked up): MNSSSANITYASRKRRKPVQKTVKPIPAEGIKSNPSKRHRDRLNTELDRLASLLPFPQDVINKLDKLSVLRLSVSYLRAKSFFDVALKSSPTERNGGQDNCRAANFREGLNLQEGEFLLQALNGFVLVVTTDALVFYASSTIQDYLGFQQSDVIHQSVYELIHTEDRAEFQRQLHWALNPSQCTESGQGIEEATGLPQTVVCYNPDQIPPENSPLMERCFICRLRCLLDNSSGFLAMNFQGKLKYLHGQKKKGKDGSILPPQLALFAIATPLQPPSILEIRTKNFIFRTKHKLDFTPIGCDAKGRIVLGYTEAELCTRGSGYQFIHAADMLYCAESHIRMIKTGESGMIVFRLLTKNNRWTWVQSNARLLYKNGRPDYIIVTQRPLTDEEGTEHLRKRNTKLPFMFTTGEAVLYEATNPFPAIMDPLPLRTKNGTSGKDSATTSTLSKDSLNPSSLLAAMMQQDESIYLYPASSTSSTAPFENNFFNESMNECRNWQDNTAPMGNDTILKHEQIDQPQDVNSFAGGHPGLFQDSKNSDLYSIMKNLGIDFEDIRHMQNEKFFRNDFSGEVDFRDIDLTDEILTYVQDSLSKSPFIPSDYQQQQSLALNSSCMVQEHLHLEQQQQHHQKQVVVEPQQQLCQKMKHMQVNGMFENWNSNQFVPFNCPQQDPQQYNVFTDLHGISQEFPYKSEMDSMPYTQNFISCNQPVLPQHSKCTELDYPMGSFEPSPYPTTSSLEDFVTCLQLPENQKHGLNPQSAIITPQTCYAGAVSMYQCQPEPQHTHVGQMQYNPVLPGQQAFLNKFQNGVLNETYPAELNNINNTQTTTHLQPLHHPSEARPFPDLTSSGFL
CCAAT/enhancer-binding protein beta (Homo sapiens), sequence (P17676 whole entry, looked up): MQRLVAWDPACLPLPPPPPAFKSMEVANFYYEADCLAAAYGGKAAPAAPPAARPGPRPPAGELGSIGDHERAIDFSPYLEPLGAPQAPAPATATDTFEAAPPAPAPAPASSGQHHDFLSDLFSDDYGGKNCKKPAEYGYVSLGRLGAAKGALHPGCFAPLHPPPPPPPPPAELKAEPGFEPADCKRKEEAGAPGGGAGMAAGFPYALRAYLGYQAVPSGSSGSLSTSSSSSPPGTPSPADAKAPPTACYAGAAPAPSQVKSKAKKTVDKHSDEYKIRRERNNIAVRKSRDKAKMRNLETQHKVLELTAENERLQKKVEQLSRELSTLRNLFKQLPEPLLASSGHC
Transcription factor E2F1 (Homo sapiens), sequence (Q01094 whole entry, looked up): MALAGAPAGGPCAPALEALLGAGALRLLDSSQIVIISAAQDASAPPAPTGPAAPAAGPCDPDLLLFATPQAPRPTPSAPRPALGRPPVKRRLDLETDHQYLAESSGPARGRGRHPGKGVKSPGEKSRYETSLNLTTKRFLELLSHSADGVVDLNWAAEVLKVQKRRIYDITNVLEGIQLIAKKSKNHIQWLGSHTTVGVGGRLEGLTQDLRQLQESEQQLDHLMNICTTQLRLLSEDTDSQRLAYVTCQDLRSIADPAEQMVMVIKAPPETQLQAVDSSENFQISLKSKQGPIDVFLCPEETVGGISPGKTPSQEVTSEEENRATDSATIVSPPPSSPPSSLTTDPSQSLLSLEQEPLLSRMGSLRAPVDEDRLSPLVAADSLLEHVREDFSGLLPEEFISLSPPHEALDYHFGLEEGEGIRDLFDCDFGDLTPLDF
Bile acid receptor (Homo sapiens), sequence (Q96RI1 whole entry, looked up): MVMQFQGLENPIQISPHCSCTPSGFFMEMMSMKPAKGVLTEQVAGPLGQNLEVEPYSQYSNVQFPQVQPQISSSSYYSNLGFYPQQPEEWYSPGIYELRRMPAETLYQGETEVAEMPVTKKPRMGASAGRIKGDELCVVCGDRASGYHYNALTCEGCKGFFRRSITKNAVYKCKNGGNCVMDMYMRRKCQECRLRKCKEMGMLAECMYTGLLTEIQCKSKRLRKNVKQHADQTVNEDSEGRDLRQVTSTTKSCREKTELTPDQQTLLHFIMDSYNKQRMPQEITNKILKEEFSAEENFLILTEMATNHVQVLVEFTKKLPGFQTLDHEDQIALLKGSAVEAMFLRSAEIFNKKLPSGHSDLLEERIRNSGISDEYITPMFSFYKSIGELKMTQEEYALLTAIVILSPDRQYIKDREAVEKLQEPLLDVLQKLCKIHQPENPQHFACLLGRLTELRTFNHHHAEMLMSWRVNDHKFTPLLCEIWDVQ

With `Nc1nc(=S)c2[nH]cnc2[nH]1`, the compound was called inactive in [1], in experiment [4], in experiment [7], in experiment [8], in [9] and in [10]. In addition, the outcome in experiment [11], in experiment [12], in experiment [13], in [15], in [16] and in [17] was inactive. Moreover, the compound was called inactive in [18] and in experiment [19]. Further, the AC50 in experiment [2] was 100 µM (active); in experiment [3], 19 µM (active); in [5] it was 66.3 µM (active); in experiment [6] it was 12 µM (active); in experiment [14], 98.1 µM (active).
Regarding `O=C1CCCCC1`, the compound was called inactive in experiment [1], in [2], in experiment [3], in experiment [4], in experiment [5] and in experiment [6]. The result in [7], in [8], in experiment [9], in experiment [10], in experiment [11] and in experiment [12] was inactive. Further, the call in experiment [13], in [14], in experiment [15], in experiment [16], in experiment [17] and in experiment [18] was inactive. Further, the outcome in [19] was inactive.
Take `c1ccc2occc2c1`: the compound was classed as inactive in experiment [1], in experiment [2], in experiment [3], in [4], in experiment [6] and in experiment [7]. Also, the outcome in experiment [8], in experiment [9], in experiment [10], in experiment [11], in experiment [12] and in experiment [13] was inactive. Besides, the compound was classed as inactive in experiment [14], in experiment [15], in experiment [16], in experiment [17], in experiment [18] and in experiment [19]. Also, the compound was classed as inactive in [20]. Moreover, the AC50 in experiment [5] was 21.7 µM (active).
Turning to `CCCCCCCCCCCCCCCCO`, the result in [1], in experiment [2], in experiment [3], in experiment [4], in experiment [5] and in experiment [6] was inactive. In addition, the outcome in experiment [7], in experiment [8], in [9], in experiment [10], in [11] and in experiment [12] was inactive. Moreover, the call in [13], in experiment [14], in experiment [15], in experiment [16], in experiment [17] and in experiment [18] was inactive. For the same compound, the call in [19] was inactive.
Take `CCCCCCCCCCCCCCOS(=O)(=O)O`: the outcome in experiment [1], in experiment [2], in [3], in experiment [4], in [5] and in experiment [6] was inactive. Also, the compound was classed as inactive in experiment [7], in experiment [8], in experiment [9], in experiment [10], in experiment [11] and in experiment [12]. Besides, the outcome in [13], in [14], in experiment [15], in experiment [16], in experiment [17] and in [18] was inactive. In addition, the outcome in [19] was inactive.
For `C=CCc1ccc(OC)c(OC)c1`, the compound was classed as inactive in [1], in experiment [2], in experiment [3], in experiment [4], in experiment [5] and in experiment [6]. The compound was classed as inactive in experiment [7], in experiment [8], in experiment [9], in [10], in [11] and in experiment [12]. In addition, the compound was called inactive in experiment [13], in experiment [15], in experiment [16], in experiment [17], in experiment [18] and in experiment [19]. Moreover, the compound was called inactive in [20].
